Compound activity: PubChem, several laboratories
In the library only some 4.6% were active in any assay of this set; here they are far more common.
NR3A LBD binder – modulators (binders) of human NR3A ligand-binding domain. Tm shift relative to glycine control, % at 25 µM. 340,000 tested, 2.5% active. AID 1259313. NR3A LBD differential scanning fluorimetry, Tm shift; 0% = protein alone, 100% = glycine-bound protein;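 active = melting temperature shift of at least 10% of the positive control shift, at one fixed dose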
ADAM17 inh – inhibits human ADAM17. inhibition, % at 6.95 µM. P78536. recombinant ADAM17, EDANS/DABCYL FRET peptide cleavage. 370,000 tested, 0.83% active;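 active = inhibition above the mean of compounds lying between control limits plus 3 SD, set per campaign, cut at about 8.5% in these data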;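 also: 0% = DMSO-only wells as the low control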
FAS TE block – blocks the thioesterase domain of human fatty acid synthase | recombinant FAS-TE, OMFH fluorogenic substrate, fluorescence endpoint | AID 602261 | 360,000 tested, 0.67% active | inhibition, % at 15 µM;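 active = compounds whose normalised, plate-corrected inhibition of enzyme fluorescence in the single-dose primary screen is 50% or more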;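 also: 0% = DMSO with enzyme and 100% = substrate without enzyme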
ADAM10 inh – ADAM10 inhibition, QFRET primary screen | O14672 | recombinant ADAM10, EDANS/DABCYL FRET peptide cleavage, 3 h | inhibition, % at 7 µM | 370,000 tested, 0.62% active | AID 720582;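 active = inhibition above a per-campaign cutoff equal to the mean of compounds falling between control-based bounds plus 3 SD, cut at about 20% in these data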;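 also: 0% = DMSO wells while the 100% control is not disclosed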
Target sequence (O14672 214-748 limits assumed): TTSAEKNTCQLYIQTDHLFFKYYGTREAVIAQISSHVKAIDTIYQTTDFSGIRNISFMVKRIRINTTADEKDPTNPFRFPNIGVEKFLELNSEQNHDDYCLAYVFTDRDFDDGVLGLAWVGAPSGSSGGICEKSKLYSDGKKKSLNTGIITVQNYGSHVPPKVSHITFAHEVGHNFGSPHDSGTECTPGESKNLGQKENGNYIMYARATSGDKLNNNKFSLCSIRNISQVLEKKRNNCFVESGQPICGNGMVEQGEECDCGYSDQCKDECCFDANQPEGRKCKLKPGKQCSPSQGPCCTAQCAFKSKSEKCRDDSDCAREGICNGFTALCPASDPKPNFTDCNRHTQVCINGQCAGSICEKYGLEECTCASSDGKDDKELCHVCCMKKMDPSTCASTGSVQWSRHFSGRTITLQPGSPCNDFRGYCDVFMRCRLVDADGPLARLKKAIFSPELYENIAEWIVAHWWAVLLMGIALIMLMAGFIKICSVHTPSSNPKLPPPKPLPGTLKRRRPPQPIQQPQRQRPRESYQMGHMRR
proKLK7 act – proKLK7 (human) activation, primary screen; purified proKLK7, EDANS-DABCYL substrate fluorescence; 100% is mature enzyme control, 0% vehicle; 370,000 tested, 0.9% active; AID 652039; activation, % at 7 µM;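 active = activation above the mean of all tested compounds plus 3 SD, computed per campaign excluding outliers beyond control limits, cut at about 13% in these data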
* marks the source's active call; other numbers are inactive results; i = inactive; x = no result shown.

SMILES | NR3A LBD binder | ADAM17 inh | FAS TE block | ADAM10 inh | proKLK7 act
CCN(C[C@H]1N[C@@](C)(C(=O)OC)[C@H]2C(=O)N(Cc3ccccc3)C(=O)[C@@H]12)C(=O)NC(C)C | 14* | -1 | -11 | -11 | 0
O=C(NCc1ccccc1)[C@H]1CCCN1C(=O)[C@H]1CCCN1C(=O)c1ccc(F)cc1 | x | -6 | x | -14 | 0
COc1ccc(NC(=O)N(Cc2ccc3c(c2)OCO3)C2CC(=O)N(c3ccc(OC)cc3)C2=O)cc1 (stereo unspecified) | 0 | -4 | 1 | 2 | 0
CCCc1cc(NCCCN2CCOCC2)n2c(nc3ccccc32)c1C#N | -1 | -406 | -3 | i | -11
c1ccc(Cn2c(SCC3CCCCC3)nnc2-c2cccnc2)cc1 | x | -3 | x | 0 | 0
Cc1cc(NC(=O)COC(=O)C2CC(=O)N(c3ccc(C)c(Cl)c3)C2)no1 (stereo unspecified) | 21* | -3 | -2 | -6 | 0
Cc1ccc(-c2cc(C(=O)NN=Cc3ccc(F)cc3)[nH]n2)cc1C | x | 0 | x | -2 | -1
Cc1cc(=O)n2[nH]c(SCc3ccccc3Cl)nc2n1 | 18* | 3 | -4 | -1 | 1
CCCCOCCCNC(=S)Nc1ccc(S(=O)(=O)N2CCOCC2)cc1 | -2 | 2 | 3 | 11 | -1
CCOc1ccc(NC(=O)Cn2nnc(-c3ccccc3NC(=O)c3cccs3)n2)cc1 | 15* | -1 | -5 | 6 | 0
O=C(/C=C/c1cccc([N+](=O)[O-])c1)Nc1cccc(NC(=O)c2ccco2)c1 | 27* | 4 | 25 | 13 | 0
COC(=O)[C@@H]1C[C@@]2(c3ccccc3)c3ccccc3N(S(=O)(=O)c3ccccc3)[C@H]2N1C(=O)CNC/C=C(\C)CCC=C(C)C | x | 2 | x | 4 | 0
O=C(Nc1ccc(S(=O)(=O)N2CCCC2)cc1)c1ccc([N+](=O)[O-])o1 | 27* | x | -4 | x | x
Cc1ccc(C(=O)CSc2ccccn2)cc1 | 11* | 2 | -3 | 8 | 0
Nc1c(-c2cccc(Cl)c2)cnn1-c1cccc(C(F)(F)F)c1 | -11 | 8.6* | 36 | 19 | 0
Cc1ccccc1OCc1nc(-c2ccc(Br)o2)no1 | 16* | 4 | 21 | -6 | -1
O=C(NC(Cc1ccccc1)C(=O)O)/C(=C\c1ccc(Cl)cc1)NC(=O)c1ccccc1 (stereo unspecified) | -2 | -1 | -2 | -10 | -1
CC(C)=CCc1c(O)cc(O)c2c(=O)c3c(CC=C(C)C)c(O)ccc3oc12 | 26* | x | x | x | x
O=C(c1cccc(S(=O)(=O)N2CCN(c3ccccc3)CC2)c1)N1CCN(c2ccccc2O)CC1 | 10* | -2 | 10 | 1 | 0
CCCCc1nc(N2CCOCC2)c(C#N)c2c1COC(C)(C)C2 | 15* | -54 | 6 | -157 | 0
O=C(Cc1ccc(Cl)cc1)Nc1ccc(-c2cc3ccccc3oc2=O)c(Cl)c1 | 19* | -94 | 28 | -250 | -34
O=C1CCC[C@H]2C[C@H](NCc3ccc(Cl)cc3)CC[C@]23CCCN13 | x | -2 | x | -13 | x
CC(=O)C1=C(C)N(Cc2ccc(F)cc2)C(=S)NC1c1cccc(F)c1 (stereo unspecified) | x | 3 | x | 11 | -1
O=[N+]([O-])c1ccc(N/N=C/c2cn(-c3ccccc3)nc2-c2ccccc2)cc1 | 41* | -5 | -3 | 5 | 0
CC(C)(C)c1nnc2sc(SCC(=O)c3ccc(Cl)cc3)nn2c1=O | -26 | x | 51* | x | x
SMILES | NR3A LBD binder | ADAM17 inh | FAS TE block | ADAM10 inh | proKLK7 act
COc1ccc(CC(=O)N/N=C/c2cccs2)cc1OC | 2 | 2 | -5 | 10 | 0
Cc1ccc(C(C(=O)NC(C)(C)C)N(Cc2ccco2)C(=O)Cn2nnc(-c3cccs3)n2)cc1 (stereo unspecified) | 12* | -1 | 2 | -11 | 0
O=C(/C=C/c1ccccc1)Nc1cccnc1 | 30* | 0 | -4 | -6 | 1
O=C(O)c1ccc(N=Nc2c(O)ccc3ncccc23)cc1 | 12* | -2 | 24 | -9 | 0
C[C@H]1COc2cc(Br)ccc2S(=O)(=O)N1Cc1cn(Cc2ccc(F)cc2)nn1 | x | 5 | x | 0 | 1
COc1ccc(C(=O)Nc2ccc(S(=O)(=O)NC(C)(C)C)cc2)cc1[N+](=O)[O-] | 28* | 3 | 5 | 7 | 0
COc1ccc2cc(-c3csc(-c4cccnc4)n3)ccc2c1 | 26* | -3 | -2 | 5 | -1
CCOC(=O)C(NC(=O)CCC(=O)Nc1ccc(S(N)(=O)=O)cc1)C(O)c1ccccc1 (stereo unspecified) | 13* | x | x | x | x
Cc1ccc(S(=O)(=O)N(C)c2cccc3c2S(=O)(=O)N([C@H](C)c2ccccc2)C[C@@H](COCc2ccccc2)O3)cc1 | x | 3 | x | 11 | 0
COC(=O)[C@]12C[C@H](CC(=O)NCc3ccc(OC)c(OC)c3)C(=O)N(Cc3ccccc3)C1=C[C@H](COCc1ccccc1)O[C@@H]2C | x | 0 | x | 12 | 0
Cc1ccc(-n2c(SCC(=O)Nc3ccccc3-c3ccccc3)nnc2-c2ccccn2)cc1 | x | 3 | x | -1 | 0
O=C(COC(=O)c1n[nH]c2ccccc12)Nc1cccc(S(=O)(=O)N2CCOCC2)c1 | 4 | -4 | -10 | -2 | 0
O=C(Nc1ccc(F)cc1)Nc1ccc(N2CCCC2)c(S(=O)(=O)Nc2ccccc2Cl)c1 | 34* | -7 | 33 | -32 | -3
Cc1ccc2c(c1)C1CS(=O)(=O)N(CCc3ccccc3)C(=O)N1C2 (stereo unspecified) | x | -3 | x | -2 | 1
CCOC(=O)CNc1c(-c2ccc(OC)cc2)nc2ccc(Cl)cn12 | 2 | -25 | 3 | -86 | 7
O=C(CCCOc1ccc(Cl)cc1Cl)N1CCCc2ccccc21 | 1 | 5 | 22 | 13 | 0
CC(=O)n1cc(/C=N/NC(=O)c2ccc([N+](=O)[O-])cc2)c2ccccc21 | 21* | -2 | 21 | 5 | 0
CSc1cnc2c(N)nc(N(C)C)nc2n1 | 1 | -27 | -9 | -73 | 2
COc1ccc(-c2noc(N(C)CC(=O)Nc3cccc(C(F)(F)F)c3)n2)cc1 | 10* | 5 | 36 | 17 | 0
CC(=O)Nc1ccc(C2=NNC(=Nc3cccc(S(=O)(=O)N(C)C)c3)SC2)cc1 | 12* | x | -114 | x | x
O=C(CCNC(=O)c1ccc(Cl)cc1)Nc1cccc(S(=O)(=O)N2CCCCCC2)c1 | 29* | 3 | 15 | 7 | 1
CC1CCCN(c2ccc(/C=C(\C#N)c3nn(-c4ccccc4)c(N)c3C#N)cc2[N+](=O)[O-])C1 (stereo unspecified) | 12* | -5 | 29 | -13 | -1
O=C(COc1ccccc1C(=O)NCc1ccccc1)Nc1ccc(I)cc1 | x | -2 | x | -1 | -1
CCCCNC(=O)C[C@H]1C[C@@]2(C(=O)OC)C(=C[C@H](C(C)C)O[C@@H]2C2CC2)N(CCc2ccc(OC)c(OC)c2)C1=O | x | -4 | x | -4 | 0
O=C(O)c1sccc1S(=O)(=O)N1CCOCC1 | 11* | -4 | -9 | -11 | 0
CCc1ccc(NC(=O)C(C)OC(=O)c2cc(=O)[nH]c3ccc(S(=O)(=O)Nc4ccc(F)cc4)cc23)cc1 (stereo unspecified) | 13* | -2 | 20 | -9 | 0
C=CCN1C(=O)[C@H](CC(=O)NCc2ccc(OC)c(OC)c2)[C@@]2(C(=O)OCC)CCCC=C12 | x | -9 | x | -4 | 0
